In ChEMBL document CHEMBL3433997, “St. Jude Leishmania screening dataset” (2016):

What was measured:
Format in all cases: functional
[1] = target: Solute carrier family 2, facilitated glucose transporter member 1 (Homo sapiens) (UniProt P11166); assay: ST_JUDE_LEISH: Cytotoxicity at 2uM final concentration against transgenic Leishmania Mexicana promastigotes LmGLUT1 that are glucose transport deficient and complemented with the human glucose transporter GLUT1. Activity is measured by DNA content using SYBR green in vitro
Solute carrier family 2, facilitated glucose transporter member 1 (Homo sapiens), sequence (P11166 whole entry): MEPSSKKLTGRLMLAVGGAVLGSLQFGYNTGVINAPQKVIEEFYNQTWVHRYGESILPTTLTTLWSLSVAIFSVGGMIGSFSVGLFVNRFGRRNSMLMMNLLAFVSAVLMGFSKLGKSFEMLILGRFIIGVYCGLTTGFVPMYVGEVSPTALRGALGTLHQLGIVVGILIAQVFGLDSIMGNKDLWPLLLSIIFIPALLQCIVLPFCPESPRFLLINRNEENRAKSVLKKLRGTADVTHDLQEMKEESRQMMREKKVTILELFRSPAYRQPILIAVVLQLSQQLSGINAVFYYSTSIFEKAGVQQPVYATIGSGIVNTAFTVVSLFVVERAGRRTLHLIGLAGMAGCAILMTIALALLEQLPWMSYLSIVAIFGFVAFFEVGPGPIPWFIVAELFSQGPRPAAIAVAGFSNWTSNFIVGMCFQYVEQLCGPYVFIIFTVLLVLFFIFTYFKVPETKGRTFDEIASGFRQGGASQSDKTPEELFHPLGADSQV

[2] = target: Hexose transporter 1 (Plasmodium falciparum) (UniProt O97467); assay: ST_JUDE_LEISH: Cytotoxicity at 2uM final concentration against transgenic Leishmania Mexicana promastigotes LmPfHT that are glucose transport deficient and complemented with the Plasmodium falciparum hexose transporter. Activity is measured by DNA content using SYBR green in vitro
[3] = target: Glucose transporter (Leishmania mexicana) (UniProt O61059); assay: ST_JUDE_LEISH: Cytotoxicity at 2uM final concentration against transgenic Leishmania Mexicana promastigotes LmGT2 that are glucose transport deficient and complemented with the L. Mexicana glucose transporter 2. Activity is measured by DNA content using SYBR green in vitro

SMILES | inhibition [1] [%] | inhibition [2] [%] | inhibition [3] [%]
Cc1cccc2nc(-c3ccc(-c4ccc(CNCc5cccc(N)c5)cc4)s3)[nH]c12 | 4.29 | 1.98 | 2.76
CC(=O)Nc1cccc(C(=O)Nc2cccc(-c3cccc(-c4nc5ccccc5[nH]4)c3)c2)c1 | 16.4 | 15.5 | 17.4
OC1=C2C(=Nc3ccccc3SC2c2ccccc2)c2ccccc21 (stereo unspecified) | 4.3 | 5.31 | 1.01
Clc1ccc2c(NN=Cc3cccs3)ccnc2c1 | 1.34 | 1.3 | 2.8
CC(=O)N1N=C(c2cccs2)Sc2c1nc(-c1ccc(Cl)cc1)n2C(C)=O | 11.9 | 12.2 | 11.9
CCN(CC)CCOc1ccc(C(O)(C#CC(O)(c2ccc(OCCN(CC)CC)cc2)c2ccc([N+](=O)[O-])cc2)c2ccc([N+](=O)[O-])cc2)cc1 (stereo unspecified) | 61 | 32.7 | 4.31
COc1cc(C=Cc2ccc3ccccc3n2)cc(Br)c1OCC(=O)N(C)C | 6.85 | -1.14 | -0.95
CC(C)(C)c1ccc(Cc2cccc3nc(N)nc(N)c23)cc1 | 21 | 16.4 | 11.4
Cc1ccc2nc3c(cc(C(=O)NCCc4ccccc4)c(=N)n3CCCOC(C)C)c(=O)n2c1 | -0.01 | 0.31 | -1.76
CC1=C(C(=O)Nc2cc3cn[nH]c3cc2F)C(c2cccc(O)c2F)CC(=O)N1 (stereo unspecified) | -2.25 | -3.23 | 0.72
Cc1cc(N)nc2ccc(-c3ccc(CCN)cc3)cc12 | 2.07 | 3.64 | 0.96
c1cc(-c2ccc(CNCCCn3ccnc3)cc2)cc(-c2nc3ccccc3[nH]2)c1 | 2.87 | 2.53 | 0.93
